# Experimental data published in paper PMC7862700, “An all-to-all approach to the identification of sequence-specific readers for epigenetic DNA modifications on cytosine”.
# How the values were obtained:
# Experiment in all cases: DAPPL (digital affinity profiling via proximity ligation, sequencing); 10 mM Tris-HCl pH 7.5, 50 mM NaCl, 1 mM DTT, 4% glycerol, room temperature, 30 min; GST-TFs on glutathione beads, 16-mer random dsDNA library, 0.1% formaldehyde crosslink after washing; high values mean tight binding
# FLI1 = target: T1, FLI1 (Homo sapiens, UniProt Q01543 1-452); conditions: protein: recombinant; tags: N-terminal GST; dsDNA, one strand shown
# T1 sequence: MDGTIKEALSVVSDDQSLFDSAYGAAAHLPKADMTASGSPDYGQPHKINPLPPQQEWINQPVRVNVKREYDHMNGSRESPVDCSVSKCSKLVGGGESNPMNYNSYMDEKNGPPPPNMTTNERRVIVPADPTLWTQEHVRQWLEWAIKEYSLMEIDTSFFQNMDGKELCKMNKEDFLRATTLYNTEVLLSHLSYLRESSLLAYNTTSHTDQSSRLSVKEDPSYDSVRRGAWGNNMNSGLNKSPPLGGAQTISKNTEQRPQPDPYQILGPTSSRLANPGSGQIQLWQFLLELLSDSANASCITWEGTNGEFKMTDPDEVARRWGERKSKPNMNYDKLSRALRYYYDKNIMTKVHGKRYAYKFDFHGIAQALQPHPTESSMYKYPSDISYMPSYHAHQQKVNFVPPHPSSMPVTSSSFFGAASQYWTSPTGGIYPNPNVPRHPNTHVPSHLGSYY
# Procedure, shortened: (§1)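 GST fusions of human transcription factors were expressed in yeast and captured with glutathione beads. Once given DNA barcodes and pooled alongside a tag-only sample, they were incubated for 30 min at room temperature with 200 nmole of a random double-stranded 16-mer DNA library in Tris/NaCl/DTT/glycerol buffer, then washed, crosslinked (0.1% formaldehyde), proximity-ligated, PCR-amplified and sequenced on an Illumina NextSeq500. The binding signal of each hexamer is its read frequency for a factor divided by its frequency for the tag-only sample.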
# ELK1 = target: T2, ELK1 (Homo sapiens, UniProt P19419 1-428); conditions: protein: recombinant; tags: N-terminal GST; dsDNA, one strand shown
# T2 sequence: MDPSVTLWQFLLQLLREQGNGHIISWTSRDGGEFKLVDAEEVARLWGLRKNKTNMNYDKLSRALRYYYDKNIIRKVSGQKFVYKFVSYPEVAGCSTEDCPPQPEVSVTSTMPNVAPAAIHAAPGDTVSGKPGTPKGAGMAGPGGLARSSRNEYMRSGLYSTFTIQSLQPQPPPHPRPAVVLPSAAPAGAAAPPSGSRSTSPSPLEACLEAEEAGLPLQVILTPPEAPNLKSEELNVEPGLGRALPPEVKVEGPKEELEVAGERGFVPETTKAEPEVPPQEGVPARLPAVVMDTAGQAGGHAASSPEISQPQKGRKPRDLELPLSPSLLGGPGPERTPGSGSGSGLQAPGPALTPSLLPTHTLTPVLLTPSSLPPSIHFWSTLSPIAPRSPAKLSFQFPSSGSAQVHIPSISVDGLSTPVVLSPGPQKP
# Procedure, shortened: as §1
# GABPA = target: T3, GABPA (Homo sapiens, UniProt Q06546 1-454); conditions: protein: recombinant; tags: N-terminal GST; dsDNA, one strand shown
# T3 sequence: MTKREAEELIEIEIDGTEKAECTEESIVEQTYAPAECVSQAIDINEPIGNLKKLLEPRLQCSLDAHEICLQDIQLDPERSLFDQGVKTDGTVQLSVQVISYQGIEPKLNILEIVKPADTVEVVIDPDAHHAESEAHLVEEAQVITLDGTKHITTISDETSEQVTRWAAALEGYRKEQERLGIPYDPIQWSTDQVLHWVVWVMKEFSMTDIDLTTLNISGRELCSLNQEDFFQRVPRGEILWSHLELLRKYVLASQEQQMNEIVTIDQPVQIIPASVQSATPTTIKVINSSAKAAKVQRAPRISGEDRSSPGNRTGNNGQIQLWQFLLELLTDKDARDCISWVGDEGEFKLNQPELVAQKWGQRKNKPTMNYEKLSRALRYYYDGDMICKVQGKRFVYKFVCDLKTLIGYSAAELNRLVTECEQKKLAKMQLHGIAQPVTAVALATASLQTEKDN
# Procedure, shortened: as §1
# ERG = target: T4, ERG (Homo sapiens, UniProt P11308 1-479); conditions: protein: recombinant; tags: N-terminal GST; dsDNA, one strand shown
# T4 sequence: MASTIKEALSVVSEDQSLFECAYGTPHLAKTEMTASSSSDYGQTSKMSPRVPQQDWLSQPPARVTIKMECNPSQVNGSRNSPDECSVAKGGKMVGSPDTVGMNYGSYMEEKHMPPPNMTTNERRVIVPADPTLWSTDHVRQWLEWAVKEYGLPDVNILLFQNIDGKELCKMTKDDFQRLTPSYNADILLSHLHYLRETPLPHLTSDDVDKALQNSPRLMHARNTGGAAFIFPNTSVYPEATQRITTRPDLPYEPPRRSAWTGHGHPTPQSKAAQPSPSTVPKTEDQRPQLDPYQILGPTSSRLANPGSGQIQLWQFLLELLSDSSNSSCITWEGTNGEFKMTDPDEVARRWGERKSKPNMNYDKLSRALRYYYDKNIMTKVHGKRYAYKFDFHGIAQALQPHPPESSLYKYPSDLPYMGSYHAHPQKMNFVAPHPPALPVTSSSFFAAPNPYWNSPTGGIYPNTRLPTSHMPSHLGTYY
# Procedure, shortened: as §1
# ELF1 = ELF1 (Homo sapiens, UniProt P32519 1-619); conditions: protein: recombinant; tags: N-terminal GST; dsDNA, one strand shown
# Chain of ELF1 (P32519 whole entry): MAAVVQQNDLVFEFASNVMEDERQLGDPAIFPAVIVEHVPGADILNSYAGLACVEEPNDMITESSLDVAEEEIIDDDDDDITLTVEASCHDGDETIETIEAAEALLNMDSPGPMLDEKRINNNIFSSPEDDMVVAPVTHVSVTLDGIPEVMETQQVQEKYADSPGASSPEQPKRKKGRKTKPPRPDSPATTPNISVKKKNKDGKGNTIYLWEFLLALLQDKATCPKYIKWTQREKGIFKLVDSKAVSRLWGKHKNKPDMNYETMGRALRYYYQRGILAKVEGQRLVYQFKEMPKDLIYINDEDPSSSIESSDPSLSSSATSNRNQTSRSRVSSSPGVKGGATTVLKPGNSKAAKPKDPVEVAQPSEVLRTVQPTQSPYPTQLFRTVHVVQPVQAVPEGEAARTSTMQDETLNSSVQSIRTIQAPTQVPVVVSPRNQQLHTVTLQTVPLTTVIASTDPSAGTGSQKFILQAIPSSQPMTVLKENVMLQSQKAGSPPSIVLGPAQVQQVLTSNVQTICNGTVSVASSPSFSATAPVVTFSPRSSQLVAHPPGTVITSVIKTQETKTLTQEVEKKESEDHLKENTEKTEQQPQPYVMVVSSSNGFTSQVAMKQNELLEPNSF
# Procedure, shortened: as §1
# EHF = target: T5, EHF (Homo sapiens, UniProt Q9NZC4 1-300); conditions: protein: recombinant; tags: N-terminal GST; dsDNA, one strand shown
# T5 sequence: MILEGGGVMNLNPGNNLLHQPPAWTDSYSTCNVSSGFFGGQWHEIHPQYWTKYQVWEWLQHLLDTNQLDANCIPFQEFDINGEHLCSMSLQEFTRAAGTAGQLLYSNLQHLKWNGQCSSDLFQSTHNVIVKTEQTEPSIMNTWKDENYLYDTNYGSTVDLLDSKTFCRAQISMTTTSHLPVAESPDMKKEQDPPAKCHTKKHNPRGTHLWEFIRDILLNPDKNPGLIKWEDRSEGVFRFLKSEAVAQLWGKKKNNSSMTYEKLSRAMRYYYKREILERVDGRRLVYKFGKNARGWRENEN
# Procedure, shortened: as §1
# SPI1 = SPI1 (Homo sapiens, UniProt P17947 1-270); conditions: protein: recombinant; tags: N-terminal GST; dsDNA, one strand shown
# Procedure, shortened: as §1
# SPIB = SPIB (Homo sapiens, UniProt Q01892 1-262); conditions: protein: recombinant; tags: N-terminal GST; dsDNA, one strand shown
# Chain of SPIB (Q01892 whole entry): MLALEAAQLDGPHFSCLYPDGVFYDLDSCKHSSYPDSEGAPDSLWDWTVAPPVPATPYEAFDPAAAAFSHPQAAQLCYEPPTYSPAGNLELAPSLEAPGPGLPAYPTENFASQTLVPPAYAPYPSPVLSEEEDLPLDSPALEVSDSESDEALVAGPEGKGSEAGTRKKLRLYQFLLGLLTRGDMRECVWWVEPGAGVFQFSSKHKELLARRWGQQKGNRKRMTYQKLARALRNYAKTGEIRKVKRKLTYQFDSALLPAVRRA
# Procedure, shortened: as §1
# ELK3 = target: T6, ELK3 (Homo sapiens, UniProt P41970 1-407); conditions: protein: recombinant; tags: N-terminal GST; dsDNA, one strand shown
# T6 sequence: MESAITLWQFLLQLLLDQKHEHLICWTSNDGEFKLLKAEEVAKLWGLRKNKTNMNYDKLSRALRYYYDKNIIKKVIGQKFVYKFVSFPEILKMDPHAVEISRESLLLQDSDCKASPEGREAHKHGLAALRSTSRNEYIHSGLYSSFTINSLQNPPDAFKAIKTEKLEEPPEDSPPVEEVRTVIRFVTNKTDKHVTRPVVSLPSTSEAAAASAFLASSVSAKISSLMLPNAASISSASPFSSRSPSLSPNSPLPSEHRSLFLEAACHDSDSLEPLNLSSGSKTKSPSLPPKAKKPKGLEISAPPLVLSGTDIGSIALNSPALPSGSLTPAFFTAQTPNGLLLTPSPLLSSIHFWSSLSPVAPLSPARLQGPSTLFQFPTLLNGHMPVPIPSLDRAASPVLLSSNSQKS
# Procedure, shortened: as §1
# FEV = target: T7, FEV (Homo sapiens, UniProt Q99581 1-238); conditions: protein: recombinant; tags: N-terminal GST; dsDNA, one strand shown
# T7 sequence: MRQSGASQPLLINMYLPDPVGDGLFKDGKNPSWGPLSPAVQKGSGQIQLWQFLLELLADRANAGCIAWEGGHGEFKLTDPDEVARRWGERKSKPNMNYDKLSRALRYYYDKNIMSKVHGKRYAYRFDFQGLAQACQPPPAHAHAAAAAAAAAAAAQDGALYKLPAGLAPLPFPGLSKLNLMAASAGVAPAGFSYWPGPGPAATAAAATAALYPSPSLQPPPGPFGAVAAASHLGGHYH
# Procedure, shortened: as §1
# ETV5 = ETV5 (Homo sapiens, UniProt P41161 1-510); conditions: protein: recombinant; tags: N-terminal GST; dsDNA, one strand shown
# Chain of ETV5 (P41161 whole entry): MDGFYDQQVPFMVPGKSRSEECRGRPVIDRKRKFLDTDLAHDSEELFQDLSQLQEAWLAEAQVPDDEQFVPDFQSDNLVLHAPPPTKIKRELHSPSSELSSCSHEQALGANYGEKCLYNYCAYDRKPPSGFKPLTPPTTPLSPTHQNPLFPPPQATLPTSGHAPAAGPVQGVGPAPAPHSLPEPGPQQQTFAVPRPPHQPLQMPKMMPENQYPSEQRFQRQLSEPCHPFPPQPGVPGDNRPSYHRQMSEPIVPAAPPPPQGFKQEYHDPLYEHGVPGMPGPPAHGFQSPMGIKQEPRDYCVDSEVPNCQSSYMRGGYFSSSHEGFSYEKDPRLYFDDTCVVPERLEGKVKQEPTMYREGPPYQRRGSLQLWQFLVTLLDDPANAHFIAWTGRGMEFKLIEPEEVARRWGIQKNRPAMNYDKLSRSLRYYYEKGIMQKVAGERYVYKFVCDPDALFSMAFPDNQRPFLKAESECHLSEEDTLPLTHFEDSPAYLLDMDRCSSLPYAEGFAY
# Procedure, shortened: as §1
# HSF1 = HSF1 (Homo sapiens, UniProt Q00613 1-529); conditions: protein: recombinant; tags: N-terminal GST; chain copies: 3; dsDNA, one strand shown
# Chain of HSF1 (Q00613 whole entry): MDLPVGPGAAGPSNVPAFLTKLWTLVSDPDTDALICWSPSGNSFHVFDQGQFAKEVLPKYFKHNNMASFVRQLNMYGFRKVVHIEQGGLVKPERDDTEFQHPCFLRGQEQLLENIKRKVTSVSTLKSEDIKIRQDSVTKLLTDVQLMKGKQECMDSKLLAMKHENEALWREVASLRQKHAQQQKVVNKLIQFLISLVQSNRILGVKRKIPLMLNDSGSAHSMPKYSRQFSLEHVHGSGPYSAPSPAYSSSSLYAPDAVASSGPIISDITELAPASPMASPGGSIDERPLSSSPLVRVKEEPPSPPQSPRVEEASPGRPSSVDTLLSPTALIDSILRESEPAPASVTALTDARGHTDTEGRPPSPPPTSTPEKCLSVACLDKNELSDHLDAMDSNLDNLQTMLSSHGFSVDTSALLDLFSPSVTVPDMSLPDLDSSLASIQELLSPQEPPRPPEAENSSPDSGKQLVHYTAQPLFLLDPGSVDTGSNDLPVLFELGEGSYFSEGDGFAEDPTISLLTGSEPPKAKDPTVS
# Procedure, shortened: as §1
# SPIC = target: T8, SPIC (Homo sapiens, UniProt Q8N5J4 1-248); conditions: protein: recombinant; tags: N-terminal GST; dsDNA, one strand shown
# T8 sequence: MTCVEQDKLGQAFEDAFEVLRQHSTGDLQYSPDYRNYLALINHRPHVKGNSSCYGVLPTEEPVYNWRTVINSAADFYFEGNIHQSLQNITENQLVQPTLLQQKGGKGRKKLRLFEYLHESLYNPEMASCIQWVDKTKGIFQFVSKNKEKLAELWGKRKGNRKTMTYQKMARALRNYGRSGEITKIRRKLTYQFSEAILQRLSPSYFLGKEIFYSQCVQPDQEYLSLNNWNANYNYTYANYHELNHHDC
# Procedure, shortened: as §1
# ELF4 = ELF4 (Homo sapiens, UniProt Q99607 1-663); conditions: protein: recombinant; tags: N-terminal GST; dsDNA, one strand shown
# Chain of ELF4 (Q99607 whole entry): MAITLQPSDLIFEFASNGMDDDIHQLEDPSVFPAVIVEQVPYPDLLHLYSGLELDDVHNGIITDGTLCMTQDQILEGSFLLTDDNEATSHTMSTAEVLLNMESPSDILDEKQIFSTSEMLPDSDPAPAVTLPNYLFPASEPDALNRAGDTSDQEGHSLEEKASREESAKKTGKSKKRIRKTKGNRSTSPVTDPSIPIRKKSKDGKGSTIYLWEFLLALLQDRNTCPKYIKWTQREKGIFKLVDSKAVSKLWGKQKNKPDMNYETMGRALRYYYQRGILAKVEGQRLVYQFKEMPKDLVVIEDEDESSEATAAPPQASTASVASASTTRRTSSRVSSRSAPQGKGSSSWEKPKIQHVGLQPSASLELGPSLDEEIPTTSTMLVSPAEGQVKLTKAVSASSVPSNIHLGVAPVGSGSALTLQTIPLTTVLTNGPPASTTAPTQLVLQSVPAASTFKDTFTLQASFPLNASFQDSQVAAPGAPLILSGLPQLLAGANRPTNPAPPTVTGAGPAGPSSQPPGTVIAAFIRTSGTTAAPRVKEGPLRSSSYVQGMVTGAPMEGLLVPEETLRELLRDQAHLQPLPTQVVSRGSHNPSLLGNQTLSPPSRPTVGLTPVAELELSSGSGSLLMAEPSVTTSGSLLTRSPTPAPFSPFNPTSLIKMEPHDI
# Procedure, shortened: as §1
# ELK4 = target: T9, ELK4 (Homo sapiens, UniProt P28324-2 1-405); conditions: protein: recombinant; tags: N-terminal GST; dsDNA, one strand shown
# T9 sequence: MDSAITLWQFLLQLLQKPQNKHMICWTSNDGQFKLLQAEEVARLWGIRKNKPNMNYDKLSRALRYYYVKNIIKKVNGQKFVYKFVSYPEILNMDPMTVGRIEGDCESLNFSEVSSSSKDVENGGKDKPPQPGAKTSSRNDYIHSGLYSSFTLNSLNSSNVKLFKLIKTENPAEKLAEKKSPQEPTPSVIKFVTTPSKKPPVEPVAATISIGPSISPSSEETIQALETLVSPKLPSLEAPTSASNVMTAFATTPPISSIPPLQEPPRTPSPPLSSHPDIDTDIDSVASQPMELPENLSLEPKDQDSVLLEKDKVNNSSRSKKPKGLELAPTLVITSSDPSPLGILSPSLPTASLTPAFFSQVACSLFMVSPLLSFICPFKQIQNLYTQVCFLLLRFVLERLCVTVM
# Procedure, shortened: as §1
# ETV2 = target: T10, ETV2 (Homo sapiens, UniProt O00321 1-342); conditions: protein: recombinant; tags: N-terminal GST; dsDNA, one strand shown
# T10 sequence: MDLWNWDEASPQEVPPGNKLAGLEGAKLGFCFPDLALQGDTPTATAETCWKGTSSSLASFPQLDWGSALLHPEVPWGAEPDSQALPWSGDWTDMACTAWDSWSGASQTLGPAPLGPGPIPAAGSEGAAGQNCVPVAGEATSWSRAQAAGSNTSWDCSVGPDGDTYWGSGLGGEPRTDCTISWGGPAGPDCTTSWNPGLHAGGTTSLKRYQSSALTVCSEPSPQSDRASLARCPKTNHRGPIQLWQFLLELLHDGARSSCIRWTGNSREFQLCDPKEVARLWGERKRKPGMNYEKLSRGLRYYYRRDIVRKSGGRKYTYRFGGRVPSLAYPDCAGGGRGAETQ
# Procedure, shortened: as §1
# ELF3 = target: T11, ELF3 (Homo sapiens, UniProt P78545 1-371); conditions: protein: recombinant; tags: N-terminal GST; dsDNA, one strand shown
# T11 sequence: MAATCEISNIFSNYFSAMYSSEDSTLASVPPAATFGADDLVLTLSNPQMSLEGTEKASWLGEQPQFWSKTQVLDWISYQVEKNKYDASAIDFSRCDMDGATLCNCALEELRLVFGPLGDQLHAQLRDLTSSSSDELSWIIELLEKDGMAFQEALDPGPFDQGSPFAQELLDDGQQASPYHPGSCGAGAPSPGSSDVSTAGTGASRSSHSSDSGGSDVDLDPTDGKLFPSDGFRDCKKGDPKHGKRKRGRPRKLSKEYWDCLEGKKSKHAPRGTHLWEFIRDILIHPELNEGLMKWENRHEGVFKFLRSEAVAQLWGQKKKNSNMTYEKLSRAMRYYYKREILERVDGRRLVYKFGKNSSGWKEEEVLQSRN
# Procedure, shortened: as §1
# CRX = CRX (Homo sapiens, UniProt O43186 1-299); conditions: protein: recombinant; tags: N-terminal GST; dsDNA, one strand shown
# Chain of CRX (O43186 whole entry): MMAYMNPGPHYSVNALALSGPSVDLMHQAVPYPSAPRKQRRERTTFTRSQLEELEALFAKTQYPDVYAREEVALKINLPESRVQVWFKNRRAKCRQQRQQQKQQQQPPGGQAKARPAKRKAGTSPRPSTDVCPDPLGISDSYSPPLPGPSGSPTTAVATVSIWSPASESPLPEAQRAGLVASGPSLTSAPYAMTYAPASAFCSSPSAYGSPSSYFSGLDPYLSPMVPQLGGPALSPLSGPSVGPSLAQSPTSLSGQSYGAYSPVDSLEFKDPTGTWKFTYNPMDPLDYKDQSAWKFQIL
# Procedure, shortened: as §1
# ETV1 = ETV1 (Homo sapiens, UniProt P50549 1-477); conditions: protein: recombinant; tags: N-terminal GST; dsDNA, one strand shown
# Chain of ETV1 (P50549 whole entry): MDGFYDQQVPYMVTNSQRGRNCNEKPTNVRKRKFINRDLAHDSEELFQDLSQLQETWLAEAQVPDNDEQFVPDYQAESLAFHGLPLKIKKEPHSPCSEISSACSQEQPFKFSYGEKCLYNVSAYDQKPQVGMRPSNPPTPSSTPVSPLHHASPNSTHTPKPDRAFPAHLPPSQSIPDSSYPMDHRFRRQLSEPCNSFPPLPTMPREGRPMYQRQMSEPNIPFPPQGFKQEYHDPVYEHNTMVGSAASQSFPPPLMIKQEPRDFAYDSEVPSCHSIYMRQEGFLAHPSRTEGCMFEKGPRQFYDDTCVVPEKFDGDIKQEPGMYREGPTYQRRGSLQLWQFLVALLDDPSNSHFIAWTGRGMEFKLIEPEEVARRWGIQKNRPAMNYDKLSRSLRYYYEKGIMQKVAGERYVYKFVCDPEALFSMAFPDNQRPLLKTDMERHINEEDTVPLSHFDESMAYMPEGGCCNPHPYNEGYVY
# Procedure, shortened: as §1
sequence,measurement,setting,value
CCTATT,binding signal,FLI1,"1.47 fold enrichment (6-mer frequency, TF over GST control)"
same,binding signal,ELK1,"1.55 fold enrichment (6-mer frequency, TF over GST control)"
same,binding signal,GABPA,"1.49 fold enrichment (6-mer frequency, TF over GST control)"
same,binding signal,ERG,"1.53 fold enrichment (6-mer frequency, TF over GST control)"
same,binding signal,ELF1,"1.56 fold enrichment (6-mer frequency, TF over GST control)"
same,binding signal,EHF,"1.64 fold enrichment (6-mer frequency, TF over GST control)"
same,binding signal,SPI1,"1.55 fold enrichment (6-mer frequency, TF over GST control)"
same,binding signal,SPIB,"1.44 fold enrichment (6-mer frequency, TF over GST control)"
same,binding signal,ELK3,"1.4 fold enrichment (6-mer frequency, TF over GST control)"
same,binding signal,FEV,"1.39 fold enrichment (6-mer frequency, TF over GST control)"
same,binding signal,ETV5,"1.51 fold enrichment (6-mer frequency, TF over GST control)"
same,binding signal,HSF1,"1.43 fold enrichment (6-mer frequency, TF over GST control)"
same,binding signal,SPIC,"1.46 fold enrichment (6-mer frequency, TF over GST control)"
same,binding signal,ELF4,"1.44 fold enrichment (6-mer frequency, TF over GST control)"
same,binding signal,ELK4,"1.37 fold enrichment (6-mer frequency, TF over GST control)"
same,binding signal,ETV2,"1.46 fold enrichment (6-mer frequency, TF over GST control)"
same,binding signal,ELF3,"1.54 fold enrichment (6-mer frequency, TF over GST control)"
same,binding signal,CRX,"1.67 fold enrichment (6-mer frequency, TF over GST control)"
same,binding signal,ETV1,"1.55 fold enrichment (6-mer frequency, TF over GST control)"
